# TDP1 cell CPT: qHTS for Inhibitors of human tyrosyl-DNA phosphodiesterase 1 (TDP1): qHTS in cells in presence of CPT. chicken DT40 Tdp1-/-;hTDP1 cells + 20 nM CPT, ATP luminescence, 48 h. Potency, µM (top dose mostly 46.2 µM), inactives show top-dose activity change, negative = growth inhibition, hits mostly inhibitors. 420,000 compounds, 12% hits. AID 686979, 2013; further: potency means the concentration at half of the fitted maximal effect; nearly all actives have a fitted effect of over 55% in size
#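 Cell growth measured by CellTiter-Glo luminescence after a minimum 48 h, 37 C compound exposure with 20 nM CPT in Tdp1-knockout DT40 cells stably expressing hTDP1, seeded 400/well; qHTS titration format.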
# IL-1B inflam inh: qHTS for Inhibitors of Inflammasome Signaling: IL-1-beta AlphaLISA Primary Screen | activity change, % at 57.5 µM | THP-1 LPS/ATP IL-1B secretion, AlphaLISA, 16 h; stronger effect = lower value | AID 743279, 2014 | 360,000 compounds, 4.7% hits; in the data active means activity change below about -50%; inconclusive means mostly about -30% to -49%
#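 Secreted IL-1B measured by AlphaLISA bead assay after 16 h compound exposure of THP-1 cells; compounds (final up to 57.5 uM) added 1 h before LPS (250 ng/mL) and ATP (1.25 mM) stimulation; lower signal means less secretion.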
# DT40 TDP1 no CPT: qHTS for Inhibitors of human tyrosyl-DNA phosphodiesterase 1 (TDP1): qHTS in cells in absence of CPT | DT40 Tdp1-/- hTDP1 cells, no CPT, ATP luminescence, 48 h | Potency, µM (highest dose often 46.2 µM), for inactives: top-dose activity change, negative = growth inhibition, hits mostly inhibitors | 420,000 compounds, 15% hits | AID 686978, 2013; further: potency means the concentration at half of the fitted maximal effect; nearly all actives have a fitted effect of over 55% in size
#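 Stably hTDP1-transfected Tdp1-null chicken DT40 cells were treated with library compounds minus camptothecin and grown for at least 48 hr at 37 °C, after which cellular ATP was quantified by luminescence.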
# HT1080 IDH1KD tx: qHTS for induction of synthetic lethality in tumor cells producing 2HG: qHTS for the HT-1080-IDH1KD cell line. HT-1080 IDH1 knockdown viability, ATP luminescence, 48 h. 360,000 compounds, 2% hits. Potency, µM (doses to about 46.1 µM), for inactives: at the highest dose activity, negative = toxicity, hits mostly cytotoxic;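 further: potency means the concentration at half of the fitted maximal effect; 0% = DMSO wells and -100% = cell-free medium wells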
#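 In this qHTS, HT-1080 cells depleted of IDH1 are exposed for 48 h at 37 °C to compound titrations. Toxicity is scored from CellTiter-Glo luminescence, with DMSO as full viability and medium alone as none.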
# ALOX12 inh: Primary qHTS assay for inhibitors of human arachidonate 12S-lipoxygenase (ALOX12): Round 2; Polyunsaturated fatty acid lipoxygenase ALOX12 (Homo sapiens), P18054; purified 12hLO, xylenol orange hydroperoxide absorbance; Potency, µM (series often up to 108 µM), for inactives: top-dose activity change, negative = inhibition, hits mostly inhibitors; 580,000 compounds, 1.1% hits; further: potency means the concentration at half of the fitted maximal effect
# Target sequence (P18054 whole entry, looked up): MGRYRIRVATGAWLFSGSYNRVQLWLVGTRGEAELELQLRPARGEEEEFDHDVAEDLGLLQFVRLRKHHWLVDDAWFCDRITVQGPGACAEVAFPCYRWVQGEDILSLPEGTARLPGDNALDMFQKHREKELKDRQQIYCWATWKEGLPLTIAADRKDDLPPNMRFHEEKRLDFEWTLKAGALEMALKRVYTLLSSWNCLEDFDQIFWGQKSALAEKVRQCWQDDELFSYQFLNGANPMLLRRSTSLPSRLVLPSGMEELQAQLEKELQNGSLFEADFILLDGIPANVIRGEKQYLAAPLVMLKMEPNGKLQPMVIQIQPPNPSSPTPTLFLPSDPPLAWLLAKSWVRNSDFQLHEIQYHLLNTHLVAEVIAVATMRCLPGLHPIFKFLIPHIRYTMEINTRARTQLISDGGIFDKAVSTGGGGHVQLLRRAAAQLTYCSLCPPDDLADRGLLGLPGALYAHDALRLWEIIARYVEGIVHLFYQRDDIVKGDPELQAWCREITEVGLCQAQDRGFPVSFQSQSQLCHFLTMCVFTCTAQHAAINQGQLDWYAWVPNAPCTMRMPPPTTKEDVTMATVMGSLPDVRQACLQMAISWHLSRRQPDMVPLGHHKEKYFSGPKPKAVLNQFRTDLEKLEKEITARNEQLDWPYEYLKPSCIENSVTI
#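 Purified human 12hLO (150 nM final) in 25 mM Hepes, 0.01% Triton X-100, pH 7.0 was preincubated 15 min at room temperature with compound. Then 40 uM arachidonic acid was added, 30 min. Hydroperoxide was read by Fe-XO absorbance ratio 573/405 nm.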
# HT1080NT lethal: qHTS for induction of synthetic lethality in tumor cells producing 2HG: qHTS for the HT-1080-NT fibrosarcoma cell line | AID 686970, 2013 | Potency, µM (top dose mostly 46.1 µM), for the others: at the highest dose activity, negative = less viability, usual class: cytotoxic | HT-1080-NT fibrosarcoma viability, CellTiter-Glo ATP luminescence, 48 h | 360,000 compounds, 1.6% hits;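 further: NT is the 2HG producing partner of a matched IDH1 knockdown line; potency means the concentration at half of the fitted maximal effect; 0% = DMSO-treated cells and -100% = media-only wells without cells; nearly all actives have a fitted effect of over 55% in size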
#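 Luminescent CellTiter-Glo readout after 48 hours of compound exposure at 37 degrees C defined viability of HT-1080-NT cells. Activity was normalized to DMSO wells and cell-free media wells; concentration-response curves were fitted and assigned curve classes.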
# Starred values were filed as active, the others as inactive; ? = inconclusive; . = not tested or not shown; [ ] = remark or other dose. Many of the other results were omitted from the sample, so hits are more common in it than they were. Unless noted, the call rests on the fitted dose curve; in most records, active means well fitted curve in the direction sought with a large enough effect; inconclusive means small, poorly fitted or top-dose-only effect, or another doubt; inactive means no such curve, though single readings can be large; an effect the other way counts as inactive or inconclusive. Unless noted, on the % scale 0 is the no-effect control and ±100 the full control effect.
SMILES,TDP1 cell CPT,IL-1B inflam inh,DT40 TDP1 no CPT,HT1080 IDH1KD tx,ALOX12 inh,HT1080NT lethal
CC(C)OC(=O)/C(=C\c1ccc2c(c1)c1ccccc1n2C)NC(=O)c1ccccc1,21µM*,-1,21µM*,1%,0%,0%
O=C(Cn1nc(-c2ccc(Cl)cc2)c2ccccc2c1=O)Nc1ccc2ccccc2c1,.,.,.,.,8%,.
O=C(c1ccccc1)N1CCC2(CC(c3cccc(C(F)(F)F)c3)=NO2)C1 (configuration not stated),.,.,.,.,9%[6.33 µM],.
C[C@]1(CO)[C@H]2Cc3sc(NC(=O)c4ccc(F)cc4)nc3[C@@H](CC(=O)NCc3ccccc3)[C@]2(C)CC[C@H]1O,.,.,.,.,59%,.
CCOc1ccccc1NC(=O)CCc1c(C)nc2cc(-c3ccccc3)nn2c1C,18µM*,.,12µM*,.,-4%,.
O=C(CC1C=CCC1)N(Cc1ccncc1)C1CC1 (configuration not stated),.,.,.,.,1%,.
Cc1cccc(C)c1OCC(O)CN1CCC(CN2C(=O)c3cccc4cccc(c34)C2=O)CC1 (configuration not stated),12µM*,-17,8.2µM*,-10%,?,1%
CCOC(=O)c1sc2nc(CSc3ccccc3)nc(NCCN(C)C)c2c1C,16µM*,?,?,?,-15%,18µM*
CCCCN(C)C(=O)Cn1c(C2CC(=O)N(c3cccc(C)c3)C2)nc2ccccc21 (configuration not stated),.,.,.,.,-38%,.
Cc1ccc(-c2nc3cnccn3c2Nc2ccccc2)o1,21µM*,36,21µM*,7%,?,22%
CN1Cc2c(cc(N3CCOCC3)nc2-c2cccc(N[S+](C)(=O)[O-])c2)C1=O,.,.,.,.,-26%[176 µM],.
C=C(C)CNC(=S)N/N=C(\C)c1ccc(OC)cc1,3.7µM*,0,2.9µM*,2%,?,9%
COCCNC(=O)[C@@H]1C[C@@H](O)CN1C1CCN(C(=O)c2cc(F)ccc2F)CC1,.,.,.,.,10%,.
COc1ccc(CCNc2cc(N3CCN(C(=O)c4ccccc4F)CC3)ccc2[N+](=O)[O-])cc1OC,4.6µM*,-2,5.2µM*,?,258%,-2%
O=C(Nc1ccccc1)c1cc(C2CCCCN2C(=O)c2ccccc2)on1 (configuration not stated),21µM*,18,?,22%,?,19%
Cc1ccc(NC(=O)COc2ccccc2)cc1Cl,30%,-51*,-29%,14%,.,21%
Cc1ccc(Cl)c(NC(=O)CSc2cccc[n+]2[O-])c1Cl,-2%,-8,-3%,5%,-2%,8%
Cn1cc(C(C(=O)O)N2CCN(C=O)CC2)c2cc(C(=O)O)ccc21 (configuration not stated),.,.,.,.,-42%,.
COc1cccc(NC(=O)N2C[C@@H](F)C[C@H]2C(=O)N2CCCCC2)c1,.,.,.,.,-7%,.
O=C(CC1N=C2c3ccccc3N=C(SCC(=O)Nc3ccc(F)cc3)N2C1=O)NCc1ccc2c(c1)OCO2 (configuration not stated),?,.,-20%,.,?,.
Cc1cn([C@H](C(=O)NCCCCCCCCCCC(=O)N2CCN(C(=O)OC(C)(C)C)CC2)[C@@H](C)O)nn1,23µM*,32,16µM*,-7%,8%,-3%
Cc1ccccc1-c1nnc(SCC(=O)Nc2nnc(-c3ccccc3)o2)n1C,.,.,.,.,14%,.
CC(C)c1ccc(NC(=O)Cc2c[nH]c3ccccc23)cc1,.,.,.,.,-6%,.
O=C(Cn1c(=O)n(Cc2ccccc2)c(=O)c2oc3ccccc3c21)Nc1ccc(Cl)cc1,?,.,18µM*,.,-15%,.
Cc1occc1C(=O)N/N=C/C=C\c1ccccc1[N+](=O)[O-],?,-15,-28%,19%,0%,29%
SMILES,TDP1 cell CPT,IL-1B inflam inh,DT40 TDP1 no CPT,HT1080 IDH1KD tx,ALOX12 inh,HT1080NT lethal
COc1ccc(C#Cc2c(C=O)n(C)c3ccccc23)cc1,?,28,?,-11%,?,-21%
COc1ccc(-c2nc(C#N)c(N3CCC(C(N)=O)CC3)o2)cc1,13%,-1,-24%,8%,?,10%
Cc1ccc(C2=NNC(c3ccc(Cl)cc3)=Nc3ccccc32)o1,13µM*,-2,12µM*,-9%,-21%,-14%
Clc1cc(CNCCc2cccs2)cc2c1OCCCO2,.,.,.,.,-20%,.
Cc1ccc([N+](=O)[O-])cc1NC(=O)c1ccc(C(C)(C)C)cc1,?,?,13µM*,-14%[9.24 µM],12%,?
CC(C)(C)c1ccccc1OCCOCCNCc1ccccc1,16µM*,-57*,13µM*,?,-23%,-23%
NC(=O)c1ccc(Cn2c(C(=O)c3ccc(Cl)cc3)c3ccccc3[n+]2[O-])cc1,?,30,?,0%,?,0%
Clc1ccc(-c2nnc3n2CCN(Cc2ccsc2)C3)cc1,.,.,.,.,2%[6.33 µM],.
O=c1[nH]c(=S)[nH]c2c1[C@H](C1CC1)O[C@H](CCc1ccccc1)C2,?,1,13µM*,-8%,?,-10%
CCOC(=O)Cn1c(S(=O)(=O)Cc2cccc(F)c2)nc(-c2ccccc2)c1-c1ccccc1,8.2µM*,-20,10µM*,7.1µM*,22%,-3%
C#CCOCCOCCOCCNc1nc(N2CCN(C(=O)[C@H](CCCCN)n3cc(CC(C)O)nn3)CC2)nc(N2CCN(C(=O)[C@H](CCCCN)n3cc(CC(C)O)nn3)CC2)n1 (some centres not stated),18%,4,6%,17%,13µM*,7%
COc1ccc(OC)c(NC(=O)C2(C)CCN2CCc2ccccc2)c1 (configuration not stated),23µM*,16,16µM*,?,10%,?
COc1ccc(CNC(=O)CCCN2C(=O)CSc3c2c(C)nn3-c2ccccc2)c(OC)c1,?,.,16µM*,.,?,.
COc1ccc(C(=O)N2CCC3(CC2)NC(=O)N(c2cccc(F)c2)N3)cc1F,.,.,.,.,2µM*,.
COc1ccccc1-n1c(=O)c2c3c(sc2n(Cc2ccccc2F)c1=O)CN(C(C)=O)CC3,-22%,.,-9%,.,?,.
Cn1c(=O)c2c(ncn2CC(=O)Nc2cccc([N+](=O)[O-])c2)n(C)c1=O,.,.,.,.,0%,.
CCNc1nc(NC(C)C)nc(Oc2ccc(=O)n(C)n2)n1,6%,-6,13%,18%,-2%,9%
O=C(CSc1nnnn1-c1cccc2c1CCCC2)N1CCCC1,16µM*,24,23µM*,9%,0%[57.4 µM],2%
S=C(NCc1ccco1)N1CCN(c2nc(-c3ccc(Cl)cc3)cs2)CC1,?,-61*,?,?,?,?
Cc1cc(C)c(OCC(=O)Nc2nonc2-c2ccccc2)c(C)c1,.,.,.,.,6%,.
CN(C)c1ncc2c(n1)C(C)(C(=O)NCCOc1ccccc1)CCC2 (configuration not stated),.,.,.,.,4%[176 µM],.

# Compound activity as filed in PubChem.
